This is an account of results in the supplement of paper PMC11634586.

Unmarked numbers belong to inactive results.

For the assay, the system named is NCI-H1688. Kind of assay: inhibition of cell viability relative to untreated control (fraction); higher = stronger growth inhibition, active = 0.5 or more. Conditions: 30 µM; 24 h. As to the method: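 Natural product library (TargetMol, 640 compounds) screened on NCI-H1688 SCLC cells at 30 µM for 24 h; viability by CCK-8 absorbance at 450 nm, normalised to untreated control and expressed as inhibition rate (fraction). Compounds with >50% reduction in viability were selected as hits.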
As to `CC[C@H]1OC(=O)[C@H](C)[C@@H](O[C@H]2C[C@@](C)(OC)[C@@H](O)[C@H](C)O2)[C@H](C)[C@@H](O[C@@H]2O[C@H](C)C[C@H](N(C)C)[C@H]2O)[C@](C)(O)C[C@@H](C)CN(C)[C@H](C)[C@@H](O)[C@]1(C)O` [Azithromycin dihydrate], the “inhibition of cell viability” value was 0.037.

In the case of `CC[C@@H]1C(=O)OC[C@@H]1Cc1cncn1C` [Pilocarpine nitrate], the “inhibition of cell viability” value was -0.128. As for `CC(C)C[C@@H](NC(=O)[C@H](C)NC(=O)CNC(=O)[C@@H](NC=O)C(C)C)C(=O)N[C@@H](C)C(=O)N[C@@H](C(=O)N[C@H](C(=O)N[C@H](C(=O)N[C@@H](Cc1c[nH]c2ccccc12)C(=O)N[C@H](CC(C)C)C(=O)N[C@@H](Cc1c[nH]c2ccccc12)C(=O)N[C@H](CC(C)C)C(=O)N[C@@H](Cc1c[nH]c2ccccc12)C(=O)N[C@H](CC(C)C)C(=O)N[C@@H](Cc1c[nH]c2ccccc12)C(=O)NCCO)C(C)C)C(C)C)C(C)C` [Gramicidin], the figure is 0.981 (active). As for `O=c1c(O)c(-c2ccc(O)c(O)c2)oc2cc(O)ccc12` [Fisetin], the “inhibition of cell viability” value was 0.0255. `C[C@]12CCC(=O)C=C1CC[C@@H]1[C@@H]2C(=O)C[C@@]2(C)[C@H]1CC[C@]2(O)C(=O)CO` [Cortisone]: the “inhibition of cell viability” value was -0.215. As to `C=C1CC[C@@H]2[C@](C)(CO)[C@H](O)CC[C@@]2(C)[C@H]1C/C=C1\C=COC1=O` [Dehydroandrographolide], the “inhibition of cell viability” value was 0.14. With `COc1ccc(-c2cc(=O)c3c(OC)c(OC)c(OC)c(OC)c3o2)cc1` [Tangeretin], the “inhibition of cell viability” value was 0.299. Regarding `CC1=CC(=O)CC(C)(C)C1=O` [Ketoisophorone], the “inhibition of cell viability” value was -0.175. As for `C[C@H]1O[C@@H](O[C@H]2[C@@H](O)C[C@H](O[C@H]3[C@@H](O)C[C@H](O[C@H]4CC[C@@]5(C)[C@H](CC[C@@H]6[C@@H]5C[C@@H](O)[C@]5(C)[C@@H](C7=CC(=O)OC7)CC[C@]65O)C4)O[C@@H]3C)O[C@@H]2C)C[C@H](O)[C@@H]1O` [Digoxin], the figure is 0.995 (active).

Take `O=C1C=C(O)C(=O)c2ccccc21` [Lawsone]: the “inhibition of cell viability” value is -0.319.

In the case of `Cc1c(C)c2c(c(C)c1O)CC[C@@](C)(CCC[C@H](C)CCC[C@H](C)CCCC(C)C)O2` [Vitamin E], the “inhibition of cell viability” value is -0.243. With `C=C[C@H]1[C@H](O[C@@H]2O[C@H](CO)[C@@H](O)[C@H](O)[C@H]2O)OC=C2C(=O)OCC[C@]21O` [Swertiamarin], the “inhibition of cell viability” value was -0.0605. Turning to `N[C@@H](Cc1c[nH]c2ccccc12)C(=O)O` [L-Tryptophan], the “inhibition of cell viability” value was -0.199. As for `O=c1cc(-c2ccccc2)oc2cc(O)cc(O)c12` [Chrysin], the “inhibition of cell viability” value is 0.197. Consider `CC(C)=CCC[C@](C)(O)[C@H]1CC[C@]2(C)[C@@H]1[C@H](O)C[C@@H]1[C@@]3(C)CC[C@H](O)C(C)(C)[C@@H]3[C@@H](O[C@@H]3O[C@H](CO)[C@@H](O)[C@H](O)[C@H]3O[C@@H]3O[C@@H](C)[C@H](O)[C@@H](O)[C@H]3O)C[C@]12C` [Ginsenoside Rg2], for which the “inhibition of cell viability” value is 0.155. Take `COC(=O)C1=CO[C@@H](O)[C@@H]2C(CO)=CC[C@H]12` [Genipin]: the “inhibition of cell viability” value is 0.135. In the case of `CC[C@H](C)C(=O)O[C@H]1C[C@@H](C)C=C2C=C[C@H](C)[C@H](CC[C@@H]3C[C@@H](O)CC(=O)O3)[C@H]21` [Lovastatin], the “inhibition of cell viability” value is 0.836 (active). For `O=c1c(O)c(-c2ccc(O)c(O)c2)oc2cc(O)cc(O)c12` [Quercetin], the “inhibition of cell viability” value is 0.68 (active). As for `OC[C@H]1O[C@@](CO)(O[C@H]2O[C@H](CO)[C@@H](O)[C@H](O)[C@H]2O)[C@@H](O[C@H]2O[C@H](CO)[C@@H](O)[C@H](O)[C@H]2O)[C@@H]1O` [Melezitose], the “inhibition of cell viability” value was -0.0856.

Regarding `Oc1ccc(/C=C/c2cc(O)cc(O)c2)cc1` [Resveratrol], the “inhibition of cell viability” value is 0.49. In the case of `COc1cc(OC)c2ccc(=O)oc2c1` [Citropten], the “inhibition of cell viability” value is -0.00623.

Turning to `C=C1C(=O)O[C@@H]2C[C@@]3(C)CCC[C@H](C)C3=C[C@H]12` [Helenine], the “inhibition of cell viability” value is 0.789 (active).

Consider `N[C@@H](Cc1cc(I)c(Oc2cc(I)c(O)c(I)c2)c(I)c1)C(=O)O` [L-Thyroxine], for which the “inhibition of cell viability” value was 0.22. As for `COc1c(C)c2c(c(O)c1C/C=C(\C)CCC(=O)O)C(=O)OC2` [Mycophenolic acid], the “inhibition of cell viability” value was 0.841 (active).

As to `CO[C@H]1C[C@H](O[C@H]2[C@H](C)O[C@@H](O[C@@H]3/C(C)=C/C[C@@H]4C[C@@H](C[C@]5(C=C[C@H](C)[C@@H](C6CCCCC6)O5)O4)OC(=O)[C@@H]4C=C(C)[C@@H](O)[C@H]5OC/C(=C\C=C\[C@@H]3C)[C@]54O)C[C@@H]2OC)O[C@@H](C)[C@@H]1O` [Doramectin], the “inhibition of cell viability” value was 0.993 (active). Take `CC1(C)C2CC[C@@]3(C)[C@@H](C(=O)C=C4[C@@H]5C[C@](C)(C(=O)O)CC[C@@]5(C)CC[C@@]43C)[C@]2(C)CC[C@H]1O` (stereo not given in full) [Glycyrrhetinic acid(Enoxolone)]: the “inhibition of cell viability” value was -0.198. Take `CCOC(=O)/C=C/c1ccc(O)c(OC)c1` [Ethyl ferulate]: the “inhibition of cell viability” value was -0.0133.

`O=c1[nH]cnc2nc[nH]c12` [6-Hydroxypurine]: the “inhibition of cell viability” value was -0.00202. In the case of `CC[C@H](C)[C@H](N)C(=O)O` [isoleucine], the “inhibition of cell viability” value is -0.178. As for `OC[C@H]1O[C@@H]2O[C@H]3[C@H](O)[C@@H](O)[C@@H](O[C@H]4[C@H](O)[C@@H](O)[C@@H](O[C@H]5[C@H](O)[C@@H](O)[C@@H](O[C@H]6[C@H](O)[C@@H](O)[C@@H](O[C@H]7[C@H](O)[C@@H](O)[C@@H](O[C@H]8[C@H](O)[C@@H](O)[C@@H](O[C@H]1[C@H](O)[C@H]2O)O[C@@H]8CO)O[C@@H]7CO)O[C@@H]6CO)O[C@@H]5CO)O[C@@H]4CO)O[C@@H]3CO` [Beta-Cyclodextrin], the figure is 0.0604; as for `N[C@@H](Cc1c[nH]c2ccc(O)cc12)C(=O)O` [L-5-Hydroxytryptophan], 0.0989; as for `OC[C@@H](O)[C@H](O)[C@H](O)[C@@H](O)CO` [Dulcitol], -0.284. As for `COc1cc(/C=C/C(=O)O)cc(OC)c1OC` [3,4,5-Trimethoxycinnamic acid], the figure is 0.124; as for `Cc1cc2nc3c(=O)[nH]c(=O)nc-3n(C[C@H](O)[C@H](O)[C@H](O)COP(=O)(O)O)c2cc1C` [Flavin mononucleotide], 0.0137; as for `COc1ccc(C[C@H]2COC(=O)[C@@H]2Cc2ccc(O[C@@H]3O[C@H](CO)[C@@H](O)[C@H](O)[C@H]3O)c(OC)c2)cc1OC` [Arctiin], 0.0918. Turning to `C[N+](C)(C)CC(=O)O` [Betaine], the “inhibition of cell viability” value is 0.299. As for `CC(C)C1=CC2=CC[C@@H]3[C@](C)(CCC[C@@]3(C)C(=O)O)[C@H]2CC1` [Abietic Acid], the “inhibition of cell viability” value is 0.0466. Next, `O=C1c2c(O)cccc2C([C@@H]2O[C@H](CO)[C@@H](O)[C@H](O)[C@H]2O)c2cc(CO)cc(O)c21` (stereo not given in full) [Aloin]: -0.014; `C/C=C(/C)C(=O)OC(C)(C)[C@@H]1Cc2c(ccc3ccc(=O)oc23)O1` [Columbianadin]: 0.338; `COc1cc(C=O)ccc1OC(C)=O` [Acetylvanillin]: -0.295.
